Some test systems named below: NCI-H23 lung; NCI-H226 lung; NCI-H322M lung; HOP-62 NSCLC; NCI-H460 lung; HOP-92 NSCLC; NCI-H522 lung; A549/ATCC NSCLC; 786-0 renal; COLO 205 colon; DU-145 prostate; K-562 leukemia; MALME-3M melanoma; MDA-MB-231 breast; RXF 393 renal; SF-268 CNS; SF-295 CNS; SF-539 CNS; UACC-257 melanoma; M14 melanoma.
Assay in all cases: NCI-60 one-dose screen, 48 h (100 = growth as untreated, 0 = no growth, -100 = all killed)
What all share (conditions): 10 µM unless noted

The panel holds about 83,000 compounds, 20% with a hit somewhere; the sample as a whole holds those more often.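 Each cell line was grown in a 96-well plate and treated with one concentration of compound for 48 hours. Values below 10 were considered active.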 Unmarked numbers belong to inactive results. The source made the active and inactive calls.

On to `CC(C)(C)C(=O)/C=C/c1ccc([N+](=O)[O-])cc1`, for which the growth in the experiment on NCI-H23 lung is 85.7%; with NCI-H226 lung, 69.6%; in the experiment on NCI-H322M lung, 103%; with HOP-62 NSCLC it was 103%; with NCI-H460 lung it was 97.9%; with HOP-92 NSCLC, 67.5%. In addition, the growth was 40% in the experiment with NCI-H522 lung; 66.8% in the experiment with A549/ATCC NSCLC; 97.5% with 786-0 renal; 82.5% in the experiment on COLO 205 colon; 80.2% in the experiment with DU-145 prostate; 13.3% in the experiment on K-562 leukemia. In addition, the growth in the experiment on MALME-3M melanoma is 103%; in the experiment with MDA-MB-231 breast, 81.2%; in the experiment on RXF 393 renal it was 93.7%; in the experiment with SF-268 CNS, 90.1%; in the experiment on SF-295 CNS, 93.3%; with SF-539 CNS, 86.9%. In addition, the growth in the experiment on UACC-257 melanoma was 50%; in the experiment on M14 melanoma, 70.9%.
With `CCN1C(=O)N(CC)C2C1NN=C1SCC(=O)N12` (stereo not given), the growth was 96.1% with NCI-H23 lung; 91.6% in the experiment on NCI-H226 lung; 103% in the experiment on NCI-H322M lung; 100% in the experiment with HOP-62 NSCLC; 103% in the experiment on NCI-H460 lung; 114% in the experiment with HOP-92 NSCLC. Moreover, the growth with NCI-H522 lung was 77.5%; with A549/ATCC NSCLC, 102%; in the experiment with 786-0 renal, 95.8%; with COLO 205 colon, 44.7%; in the experiment on DU-145 prostate, 101%; in the experiment with K-562 leukemia, 47.9%. Moreover, the growth in the experiment on MALME-3M melanoma was 77%; with MDA-MB-231 breast it was 59.4%; with RXF 393 renal, 107%; in the experiment with SF-268 CNS, 98.6%; with SF-295 CNS, 100%; with SF-539 CNS, 92.9%. In addition, the growth was 22.2% with UACC-257 melanoma and 85% with M14 melanoma.
Take `CCn1cc(C(=O)NN=C2CCCCCC2)c(=O)c2ccc(C)nc21`: the growth in the experiment with NCI-H23 lung was 89.5%; in the experiment on NCI-H226 lung, 82%; in the experiment with NCI-H322M lung, 88.7%; in the experiment on HOP-62 NSCLC, 94.8%; in the experiment with NCI-H460 lung it was 92.4%; in the experiment with HOP-92 NSCLC, 80.7%. Besides, the growth in the experiment on NCI-H522 lung was 75.3%; in the experiment on A549/ATCC NSCLC, 82.6%; in the experiment with 786-0 renal, 87.2%; in the experiment on COLO 205 colon, 97.8%; in the experiment on DU-145 prostate, 89.2%; in the experiment with K-562 leukemia, 72%. In addition, the growth in the experiment on MALME-3M melanoma is 97.1%; in the experiment with MDA-MB-231 breast it was 87.1%; with RXF 393 renal, 100%; with SF-268 CNS, 84%; in the experiment with SF-295 CNS, 77.7%; with SF-539 CNS, 100%. The growth in the experiment on UACC-257 melanoma was 87.8%; in the experiment with M14 melanoma, 103%.
As to `Cc1ccc(/C=C(\C#N)C(=O)Nc2ncc(Cc3cc(Cl)ccc3Cl)s2)o1`, the growth is 67.1% in the experiment with NCI-H23 lung; 90.1% in the experiment on NCI-H226 lung; 47.3% in the experiment with NCI-H322M lung; 41.6% with HOP-62 NSCLC; 30.6% in the experiment on NCI-H460 lung; 77% in the experiment on HOP-92 NSCLC. Besides, the growth was 48.6% with NCI-H522 lung; 39.8% in the experiment with A549/ATCC NSCLC; 46.9% in the experiment with 786-0 renal; 102% in the experiment with COLO 205 colon; 60% in the experiment on DU-145 prostate; 24.6% in the experiment on K-562 leukemia. For the same molecule, the growth was 54.3% with MALME-3M melanoma; 76.4% with MDA-MB-231 breast; 38.3% in the experiment on RXF 393 renal; 44.2% in the experiment with SF-268 CNS; 5.34% (active) in the experiment on SF-295 CNS; 16.9% in the experiment on SF-539 CNS. For the same molecule, the growth is 35.3% with UACC-257 melanoma and 69.4% in the experiment on M14 melanoma.
On to `C=C(CN1CC=CCC1)[C@@H]1CC[C@]2(CO)CC[C@]3(C)[C@H](CC[C@@H]4[C@@]5(C)CC[C@H](O)C(C)(C)[C@@H]5CC[C@]43C)[C@@H]12`, for which the growth in the experiment on NCI-H23 lung was 101%; in the experiment on NCI-H226 lung, 97.4%; in the experiment with NCI-H322M lung, 110%; with HOP-62 NSCLC, 104%; with NCI-H460 lung, 96.2%; in the experiment on HOP-92 NSCLC it was 92.4%. The growth with NCI-H522 lung was 96%; with A549/ATCC NSCLC, 94.8%; in the experiment on 786-0 renal, 113%; with COLO 205 colon, 108%; in the experiment on DU-145 prostate, 106%; in the experiment with K-562 leukemia, 77%. Moreover, the growth in the experiment on MALME-3M melanoma is 101%; with MDA-MB-231 breast it was 116%; with RXF 393 renal, 106%; with SF-268 CNS, 101%; in the experiment on SF-295 CNS, 102%; in the experiment on SF-539 CNS, 91.1%. Further, the growth with UACC-257 melanoma is 111%; with M14 melanoma, 96.1%.
`COc1ccc(C(c2cc(OC)c(OC)c(OC)c2)N2CCCC2)cc1` (stereo not given): the growth is 85.3% with NCI-H23 lung; 87.6% with NCI-H226 lung; 87.5% in the experiment on NCI-H322M lung; 79.5% in the experiment with HOP-62 NSCLC; 84.3% in the experiment on NCI-H460 lung; 85.5% in the experiment with HOP-92 NSCLC. The growth was 58.5% in the experiment with NCI-H522 lung; 77.7% with A549/ATCC NSCLC; 93.4% with 786-0 renal; 71.2% with COLO 205 colon; 103% in the experiment on DU-145 prostate; 25.3% with K-562 leukemia. Moreover, the growth with MALME-3M melanoma was 85.3%; in the experiment with MDA-MB-231 breast, 80.8%; with RXF 393 renal it was 103%; in the experiment with SF-268 CNS it was 84.3%; with SF-295 CNS it was 69.7%; in the experiment with SF-539 CNS it was 95.7%. Also, the growth in the experiment with UACC-257 melanoma was 74.6%; in the experiment on M14 melanoma it was 60.1%.
Take `Cc1cc(C)cc(Nc2ccc([N+](=O)[O-])c(NCCN3CCOCC3)n2)c1`: the growth in the experiment with NCI-H23 lung is 30.3%; in the experiment on NCI-H226 lung, 22.6%; in the experiment with NCI-H322M lung, 44.1%; with HOP-62 NSCLC, 35.3%; with NCI-H460 lung, 8.31% (active); in the experiment with HOP-92 NSCLC, 67.7%. The growth with NCI-H522 lung is 13.3%; in the experiment on A549/ATCC NSCLC, 23.7%; with 786-0 renal, 8.13% (active); in the experiment on COLO 205 colon it was -45.9% (active); with DU-145 prostate, -1.87% (active); in the experiment with K-562 leukemia, 7.21% (active). The growth is 60.5% in the experiment on MALME-3M melanoma; 31.2% in the experiment with MDA-MB-231 breast; 58.4% in the experiment with RXF 393 renal; 25.1% in the experiment with SF-268 CNS; 15.7% with SF-295 CNS; -11.3% (active) with SF-539 CNS. In addition, the growth in the experiment with UACC-257 melanoma was 76.1%; in the experiment on M14 melanoma it was 1.99% (active).

For the origin of these results see PubChem BioAssay (NCI).
